Source: PubChem BioAssay (EPA / NIEHS)
Several values for one entry are separate records, joined by “and”; a condition that tells them apart may be missing. Equal values may be shown once. Activity calls are given as the source filed them. The calls were made as follows: active = hit-call score of the fitted dose curve at least 0.9, where 1 is the maximum; inactive = score below 0.9.

The compounds below were run on Interleukin-1 alpha (IL1a), IL1A (gene 3552) (assay: BSK_BE3C_IL1a: BioMAP Diversity Plus: BE3C Assay for Interleukin-1 alpha (IL1a) Biomarker Activity (AID 2283016)). Conditions: primary human bronchial epithelial cells; actives raise or lower the signal.
Protocol: BSK_BE3C is a cell-based, multiplexed-readout assay that uses bronchial epithelial cell, a human lung primary cell, with measurements taken at 24 hours after chemical dosing in a 96-well plate.BSK_BE3C_IL1a is an assay component measured in the BSK_BE3C assay. It measures IL-1a antibody related to regulation of gene expression using ELISA technology.Data from the assay component BSK_BE3C_IL1a was analyzed into 1 assay endpoint. This assay endpoint, BSK_BE3C_IL1a, was analyzed with bidirectional fitting relative to DMSO as the negative control and baseline of activity. Using a type of binding reporter, gain or loss-of-signal activity can be used to understand changes in the signaling as they relate to the gene IL1A. Furthermore, this assay endpoint can be referred to as a primary readout, because this assay has produced multiple assay endpoints where this one serves a signaling function. To generalize the intended target to other relatable targets, this assay endpoint is annotated to the cytokine intended target family, where the subfamily is interleukins.
The levels of cell surface (or secreted, indicated by the prefix "s") biomarker endpoints were measured by ELISA. Overt cytotoxicity to cells in confluent adherent cultures (all systems other than the BT system) was assessed by measuring total protein levels using sulforhodamine B (SRB) staining in parallel cultures at the time of biomarker measurements, indicated as SRB endpoints. For proliferation assays for adherent cell types, individual cell types are cultured at sub-confluence and relative cell numbers quantified by SRB staining at time points optimized for each system (48 h: 3C and CASM3C systems; 72 h: BT and HDF3CGF systems; 96 h: SAg system). SRB was performed by staining cells with 0.1% SRB after fixation with 10% TCA and reading wells at 560 nm.Viability and proliferation of PBMC (T cells) was quantified by Alamar Blue reduction for the SAg and BT systems. For PBMC viability (referred to as PBMC Cytotoxicity within the assay endpoint names), cells were plated (75,000/well in a 96-well plate) and then chemical samples added for 1 h before addition of activators, SEB and TSST-1 (20 ng/mL final concentration each). Cells were incubated for 90 h. Then, Alamar Blue (20 uL/well) (Invitrogen, Cat DAL1100) was added for 6 h, and the plates were read with a fluorescence microplate reader at 546/580 nm (excitation/emission). For PBMC proliferation, cells were plated and activated as above but incubated for only 16 h prior to addition of Alamar Blue. Plates were read after 6 h.

Row | Compound | outcome | AC50
1 | CCCCCCC(O)CCCCCCCCCCC(=O)OC (configuration not stated) | inactive | –
2 | COc1ccc(C(=O)c2ccccc2O)c(O)c1 | inactive | –
3 | Cc1cc(-n2nc3ccc(Cl)cc3n2)c(O)c(C(C)(C)C)c1 | inactive | –
4 | CN(C)c1ccc(C(c2ccccc2)c2ccc(N(C)C)cc2)cc1 | – | 5.43 µM (active)
5 | O=[N+]([O-])c1cc(S(=O)(=O)Nc2ccccc2)ccc1Nc1ccccc1 | – | 24 µM (active) and 30.5 µM (active)
6 | CCCCCCCCCC/C=C/C1CC(=O)OC1=O (configuration not stated) | – | 20 µM (active)
7 | CCCCCCCCCCC1CO1 (configuration not stated) | – | 31.5 µM (active)
8 | Cc1cccnc1 | inactive | –
9 | COc1ccccc1Oc1c(NS(=O)(=O)c2ccc(C(C)(C)C)cc2)nc(-c2ncccn2)nc1OCCO | inactive | –
10 | Cc1c(C(N)=O)cc([N+](=O)[O-])cc1[N+](=O)[O-] | inactive | –
11 | CC(C)C1OCCN1CCOC(=O)NCCCCCCNC(=O)OCCN1CCOC1C(C)C (configuration not stated) | inactive | –
12 | COC(=O)/C=C\C(=O)OC | inactive | –
13 | CN(C)Cc1cc(C(C)(C)C)c(O)c(C(C)(C)C)c1 | inactive | –
14 | COc1cc(CNC(=O)CCCC/C=C/C(C)C)ccc1O | inactive | –
15 | CC[N+](CC)(CC(=O)Nc1c(C)cccc1C)Cc1ccccc1 (tested in a mixture with another compound) | inactive | –
16 | OC(C(F)(F)F)(C(F)(F)F)C(O)(C(F)(F)F)C(F)(F)F | – | 31.6 µM (active) and 31.3 µM (active)
17 | CC(C)CC(=O)CC(C)CC(C)C (configuration not stated) | – | 31.5 µM (active)
18 | CCC(C)=NO | inactive | –
19 | CN(C)CCC(c1ccc(Cl)cc1)c1ccccn1 (configuration not stated) | inactive | –
20 | CCCCCCCCCCCCCCCCCC[N+](C)(C)C | – | 3.8 µM (active)
21 | CCCCC(CC)COC(=O)C=Cc1ccc(OC)cc1 (configuration not stated) | inactive | –
22 | CCC[Si](OC(C)=O)(OC(C)=O)OC(C)=O | inactive | –
23 | C1CN(CCOCCN2CCOCC2)CCO1 | inactive | –
24 | O=C(C(=O)c1ccccc1)c1ccccc1 | inactive | –
25 | Sc1nc2ccccc2s1 | – | 0.0847 µM (active)
26 | Oc1cccc2ccccc12 | inactive | –
27 | CC[N+](CC)(CC(=O)Nc1c(C)cccc1C)Cc1ccccc1 | inactive | –
